Measured values taken from PubChem BioAssay AID1159580 (chemical genetic matrix, 2015).
The whole screen tested about 5,500 compounds, of which about 2,000 (36%) were called active. Inconclusive results (about 18%) are left out. No stated cut-off is given here; in the data, active means normalized growth mostly below about 0.91 (no sharp cut-off); inconclusive means no clear call, values can overlap the other calls; inactive means mostly above about 0.92. The list shows a part of the results.

Test: chemical genetic growth profiling, strain panel (AID 1159580);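 further: tested at 20 µM; growth read once vehicle control cultures reached saturation at 30 °C; 1 = growth at the plate median or of vehicle wells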
Conditions: growth OD
[1] = S. cerevisiae deletion strains, locus YAL013W, strain DEP1, stronger effect = lower value
[2] = S. cerevisiae deletion strains, locus YBR229C, strain ROT2, stronger effect = lower value
[3] = S. cerevisiae deletion strains, locus YCL061C, strain MRC1, stronger effect = lower value
[4] = S. cerevisiae deletion strains, locus YDL101C, strain DUN1, stronger effect = lower value
[5] = S. cerevisiae deletion strains, locus YDR150W, strain NUM1, stronger effect = lower value
[6] = S. cerevisiae deletion strains, locus YEL061C, strain CIN8, stronger effect = lower value
[7] = S. cerevisiae deletion strains, locus YGR078C, strain PAC10, stronger effect = lower value
[8] = S. cerevisiae deletion strains, locus YHR030C, strain SLT2, stronger effect = lower value
[9] = S. cerevisiae deletion strains, locus YHR087W, strain rtc3, stronger effect = lower value
[10] = S. cerevisiae deletion strains, locus YJR043C, strain POL32, stronger effect = lower value
[11] = S. cerevisiae deletion strains, locus YJR075W, strain HOC1, stronger effect = lower value
[12] = S. cerevisiae deletion strains, locus YLR039C, strain RIC1, stronger effect = lower value
[13] = S. cerevisiae deletion strains, locus YLR058C, strain SHM2 (second series), stronger effect = lower value
[14] = S. cerevisiae deletion strains, locus YLR085C, strain ARP6, stronger effect = lower value
[15] = S. cerevisiae deletion strains, locus YLR262C, strain YPT6, stronger effect = lower value
[16] = S. cerevisiae deletion strains, locus YML094W, strain GIM5, stronger effect = lower value
[17] = S. cerevisiae deletion strains, locus YMR219W, strain ESC1, stronger effect = lower value
[18] = S. cerevisiae deletion strains, locus YMR263W, strain SAP30, stronger effect = lower value
[19] = S. cerevisiae deletion strains, locus YNL153C, strain GIM3, stronger effect = lower value
[20] = S. cerevisiae deletion strains, locus YNL298W, strain CLA4 (second series), stronger effect = lower value
[21] = S. cerevisiae deletion strains, locus YNL322C, strain KRE1, stronger effect = lower value
[22] = S. cerevisiae deletion strains, locus YNR030W, strain Alg12, stronger effect = lower value
[23] = S. cerevisiae deletion strains, locus YPL055C, strain LGE1, stronger effect = lower value
[24] = S. cerevisiae deletion strains, locus YPL241C, strain CIN2, stronger effect = lower value
[25] = S. cerevisiae deletion strains, locus YPR135W, strain CTF4, stronger effect = lower value
[26] = S. cerevisiae deletion strains, locus YGR229C, strain SMI1, stronger effect = lower value
[27] = S. cerevisiae deletion strains, locus YKL190W, strain CNB1, stronger effect = lower value
[28] = S. cerevisiae deletion strains, locus YNL128W, strain TEP1, stronger effect = lower value

Measured: normalized growth

c1ccc(-c2nc(-c3cccs3)cs2)cc1
active: [1] 0.916 | [2] 0.877 | [3] 0.895 | [6] 0.838 | [7] 0.88 | [8] 0.166 | [9] 0.744 | [11] 0.707 | [12] 0.273 | [13] 0.859 | [14] 0.408 | [15] 0.274 | [16] 0.866 | [17] 0.919 | [20] 0.714 | [21] 0.914 | [22] 0.693 | [23] 0.768 | [24] 0.813 | [25] 0.341
inactive: [4] 0.988 | [5] 0.939 | [10] 0.973 | [18] 0.931 | [19] 0.983

Brc1ccc(-c2csc(-c3ccncc3)n2)cc1
inactive: S. cerevisiae deletion strains, locus YAR019C, strain CDC15, stronger effect = lower value 0.909 | S. cerevisiae deletion strains, locus YBL105C, strain PKC1, stronger effect = lower value 0.943 | S. cerevisiae deletion strains, locus YBR135W, strain CKS1, stronger effect = lower value 0.904 | S. cerevisiae deletion strains, locus YBR136W, strain MEC1, stronger effect = lower value 0.916 | S. cerevisiae deletion strains, locus YBR160W, strain CDC28, stronger effect = lower value 0.904 | S. cerevisiae deletion strains, locus YDL017W, strain CDC7, stronger effect = lower value 0.923 | S. cerevisiae deletion strains, locus YDL028C, strain MPS1, stronger effect = lower value 0.92 | S. cerevisiae deletion strains, locus YDL108W, strain KIN28, stronger effect = lower value 0.932 | S. cerevisiae deletion strains, locus YDL132W, strain cdc53, stronger effect = lower value 0.94 | S. cerevisiae deletion strains, locus YDL214C, strain PRR2, stronger effect = lower value 0.848 | S. cerevisiae deletion strains, locus YDR477W, strain SNF1, stronger effect = lower value 0.705 | S. cerevisiae deletion strains, locus YER123W, strain YCK3, stronger effect = lower value 0.703 | S. cerevisiae deletion strains, locus YFL029C, strain CAK1, stronger effect = lower value 0.911 | S. cerevisiae deletion strains, locus YFR003C, strain YPI1, stronger effect = lower value 0.942 | S. cerevisiae deletion strains, locus YFR019W, strain FAB1, stronger effect = lower value 0.874 | S. cerevisiae deletion strains, locus YFR028C, strain CDC14, stronger effect = lower value 0.895 | S. cerevisiae deletion strains, locus YHR079C, strain IRE1, stronger effect = lower value 0.632 | S. cerevisiae deletion strains, locus YHR082C, strain KSP1, stronger effect = lower value 0.635 | S. cerevisiae deletion strains, locus YHR205W, strain SCH9, stronger effect = lower value 0.622 | S. cerevisiae deletion strains, locus YIL147C, strain SLN1, stronger effect = lower value 0.919 | S. cerevisiae deletion strains, locus YJL128C, strain PBS2, stronger effect = lower value 0.958 | S. cerevisiae deletion strains, locus YJL157C, strain FAR1, stronger effect = lower value 0.847 | S. cerevisiae deletion strains, locus YJR016C, strain ILV3, stronger effect = lower value 0.914 | S. cerevisiae deletion strains, locus YJR066W, strain TOR1 (second series), stronger effect = lower value 0.797 | S. cerevisiae deletion strains, locus YKL048C, strain ELM1, stronger effect = lower value 0.889 | S. cerevisiae deletion strains, locus YKL067W, strain YNK1, stronger effect = lower value 0.856 | S. cerevisiae deletion strains, locus YKL101W, strain HSL1, stronger effect = lower value 0.889 | S. cerevisiae deletion strains, locus YKL193C, strain SDS22, stronger effect = lower value 0.891 | S. cerevisiae deletion strains, locus YLR133W, strain CKI1, stronger effect = lower value 0.844 | S. cerevisiae deletion strains, locus YLR403W, strain SFP1, stronger effect = lower value 0.689 | S. cerevisiae deletion strains, locus YML070W, strain DAK1, stronger effect = lower value 0.77 | S. cerevisiae deletion strains, locus YMR001C, strain CDC5, stronger effect = lower value 0.901 | S. cerevisiae deletion strains, locus YMR205C, strain PFK2 (second series), stronger effect = lower value 0.854 | S. cerevisiae deletion strains, locus YMR277W, strain FCP1, stronger effect = lower value 0.892 | S. cerevisiae deletion strains, locus YNL006W, strain LST8, stronger effect = lower value 0.939 | S. cerevisiae deletion strains, locus YNL020C, strain ARK1, stronger effect = lower value 0.868 | S. cerevisiae deletion strains, locus YNL161W, strain CBK1, stronger effect = lower value 0.908 | S. cerevisiae deletion strains, locus YNL222W, strain SSU72, stronger effect = lower value 0.938 | S. cerevisiae deletion strains, locus YNL307C, strain MCK1 (second series), stronger effect = lower value 0.847 | S. cerevisiae deletion strains, locus YOL078W, strain AVO1, stronger effect = lower value 0.898 | S. cerevisiae deletion strains, locus YOL136C, strain PFK27, stronger effect = lower value 0.846 | S. cerevisiae deletion strains, locus YOR061W, strain CKA2, stronger effect = lower value 0.925 | S. cerevisiae deletion strains, locus YOR329C, strain SCD5, stronger effect = lower value 0.933 | S. cerevisiae deletion strains, locus YPL031C, strain PHO85, stronger effect = lower value 0.687 | S. cerevisiae deletion strains, locus YPL209C, strain IPL1, stronger effect = lower value 0.919 | S. cerevisiae deletion strains, locus YPR025C, strain CCL1, stronger effect = lower value 0.92 | S. cerevisiae deletion strains, locus YPR106W, strain ISR1, stronger effect = lower value 0.919 | S. cerevisiae deletion strains, locus YPR111W, strain DBF20, stronger effect = lower value 0.902 | S. cerevisiae deletion strains, strain TSCII, stronger effect = lower value 0.88
active: [4] 0.888 | S. cerevisiae deletion strains, locus YDR052C, strain DBF4, stronger effect = lower value 0.892 | S. cerevisiae deletion strains, locus YDR054C, strain cdc34, stronger effect = lower value 0.862 | S. cerevisiae deletion strains, locus YDR226W, strain ADK1, stronger effect = lower value 0.895 | S. cerevisiae deletion strains, locus YER133W, strain GLC7, stronger effect = lower value 0.683 | S. cerevisiae deletion strains, locus YFL009W, strain cdc4, stronger effect = lower value 0.878 | S. cerevisiae deletion strains, locus YGR040W, strain KSS1, stronger effect = lower value 0.59 | S. cerevisiae deletion strains, locus YGR052W, strain FMP48, stronger effect = lower value 0.41 | S. cerevisiae deletion strains, locus YGR092W, strain DBF2, stronger effect = lower value 0.443 | [8] 0.312 | S. cerevisiae deletion strains, locus YJL095W, strain BCK1, stronger effect = lower value 0.149 | S. cerevisiae deletion strains, locus YJR066W, strain TOR1, stronger effect = lower value 0.24 | S. cerevisiae deletion strains, locus YKL203C, strain TOR2, stronger effect = lower value 0.221 | S. cerevisiae deletion strains, locus YLR113W, strain HOG1, stronger effect = lower value 0.315 | S. cerevisiae deletion strains, locus YNL183C, strain NPR1, stronger effect = lower value 0.257 | S. cerevisiae deletion strains, locus YNL207W, strain RIO2, stronger effect = lower value 0.839 | S. cerevisiae deletion strains, locus YOR119C, strain RIO1, stronger effect = lower value 0.306 | S. cerevisiae deletion strains, locus YOR231W, strain MKK1, stronger effect = lower value 0.488 | S. cerevisiae deletion strains, locus YPL153C, strain RAD53, stronger effect = lower value 0.609 | S. cerevisiae deletion strains, locus YPL204W, strain HRR25, stronger effect = lower value 0.64 | S. cerevisiae deletion strains, locus YPL256C, strain CLN2, stronger effect = lower value 0.578 | S. cerevisiae deletion strains, strain NNK1, stronger effect = lower value 0.875

OC(c1ccccc1)(c1ccccc1)c1ccncc1
inactive: [1] 1.05 | [2] 1 | [4] 1 | [5] 1.01 | [6] 0.991 | [7] 1.02 | [26] 0.997 | [8] 1.03 | [9] 1.02 | [10] 1.01 | [11] 0.984 | [27] 0.996 | [12] 1.03 | [13] 0.996 | [14] 1.19 | [15] 0.997 | [16] 1.04 | [17] 0.999 | [18] 1.03 | [28] 0.999 | [19] 1.02 | [20] 1.01 | [21] 1 | [22] 1.03 | [23] 1.09 | [24] 1.1 | [25] 1.14 | S. cerevisiae strains, strain wild type, stronger effect = lower value 1.01

c1ccc(-c2csc(-c3ccncc3)n2)cc1
inactive: [2] 0.979 | [3] 0.944 | [4] 0.967 | [5] 0.934 | [6] 0.914 | [7] 0.974 | [26] 0.958 | [9] 0.981 | S. cerevisiae deletion strains, locus YJL187C, strain SWE1, stronger effect = lower value 1.03 | [10] 0.974 | [11] 0.987 | [13] 0.972 | [17] 0.971 | [18] 0.946 | S. cerevisiae deletion strains, locus YMR307W, strain GAS1, stronger effect = lower value 0.737 | [28] 0.937 | [19] 0.964 | [21] 0.989 | [22] 0.901 | [23] 0.832
active: [1] 0.916 | [8] 0.22 | [27] 0.894 | [12] 0.371 | [14] 0.535 | [15] 0.384 | [16] 0.814 | [20] 0.829 | S. cerevisiae deletion strains, locus YOL006C, strain TOP1, stronger effect = lower value 0.379 | [24] 0.8 | [25] 0.515
